Reference: the supplement of paper PMC11732987, “Enantioselective OTUD7B fragment discovery through chemoproteomics screening and high-throughput optimisation” (Communications Chemistry, 2025)

What was measured:
Experiment in all cases: log2 ratio of Biotin-Ahx-Ub-VS probe labelling (fragment/DMSO); higher = less target engagement (more negative = stronger competition), active = hit call of the paper (q ≤ 0.05, log2 ratio ≤ -1)
Details in all cases: compound concentration: 200 uM; treatment time: 3 h
ALG13 = target: T1, ALG13 (UniProt Q9NP73)
T1 sequence (whole entry): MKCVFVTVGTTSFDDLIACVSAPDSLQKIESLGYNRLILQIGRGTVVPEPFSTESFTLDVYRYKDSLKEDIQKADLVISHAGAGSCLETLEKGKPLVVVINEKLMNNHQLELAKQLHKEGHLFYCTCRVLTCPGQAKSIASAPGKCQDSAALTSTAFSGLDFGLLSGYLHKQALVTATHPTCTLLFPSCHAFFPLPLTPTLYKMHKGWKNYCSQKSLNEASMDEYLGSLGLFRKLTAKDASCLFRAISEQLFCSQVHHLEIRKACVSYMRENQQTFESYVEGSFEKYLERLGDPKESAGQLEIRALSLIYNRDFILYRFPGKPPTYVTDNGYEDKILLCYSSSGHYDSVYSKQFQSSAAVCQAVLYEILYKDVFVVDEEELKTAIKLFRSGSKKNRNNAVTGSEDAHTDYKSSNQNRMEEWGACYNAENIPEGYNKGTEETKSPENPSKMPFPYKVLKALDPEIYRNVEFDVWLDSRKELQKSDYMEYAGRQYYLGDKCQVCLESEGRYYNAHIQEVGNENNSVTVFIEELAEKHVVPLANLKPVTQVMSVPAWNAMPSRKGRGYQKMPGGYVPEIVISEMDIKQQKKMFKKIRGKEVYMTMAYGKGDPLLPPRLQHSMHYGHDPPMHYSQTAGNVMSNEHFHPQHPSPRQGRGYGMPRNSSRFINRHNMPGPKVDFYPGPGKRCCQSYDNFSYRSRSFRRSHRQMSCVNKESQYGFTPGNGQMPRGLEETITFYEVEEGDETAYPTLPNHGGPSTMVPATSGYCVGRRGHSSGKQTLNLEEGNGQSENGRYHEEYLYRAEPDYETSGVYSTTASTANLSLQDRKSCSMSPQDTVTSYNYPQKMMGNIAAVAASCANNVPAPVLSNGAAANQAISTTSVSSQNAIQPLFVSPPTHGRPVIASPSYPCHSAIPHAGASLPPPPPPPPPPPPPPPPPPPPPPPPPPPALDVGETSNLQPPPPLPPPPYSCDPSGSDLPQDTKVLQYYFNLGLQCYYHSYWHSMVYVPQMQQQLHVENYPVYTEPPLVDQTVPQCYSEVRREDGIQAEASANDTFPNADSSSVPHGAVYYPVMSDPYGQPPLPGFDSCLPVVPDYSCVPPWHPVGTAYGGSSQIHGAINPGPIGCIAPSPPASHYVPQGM
Procedure, shortened: (§1)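 Global-median-normalised Spectronaut label-free quantities were compared by unpaired t-test, and values are average log2 ratios of fragment over vehicle. Only proteins with ≥2 unique peptides were used. HEK293T lysate (495 µg per sample) was treated in triplicate with fragment at 200 µM or vehicle for 3 h and then with Biotin-Ahx-Ub-VS at 0.5 µM final for 1 h. Labelled DUBs were then NeutrAvidin-enriched, digested with LysC and trypsin, and run by diaPASEF LC-MS/MS.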

ATXN3 = ATXN3 (UniProt P54252)
Procedure, shortened: as §1

BAP1 = target: T2, BAP1 (UniProt Q92560)
T2 sequence (whole entry): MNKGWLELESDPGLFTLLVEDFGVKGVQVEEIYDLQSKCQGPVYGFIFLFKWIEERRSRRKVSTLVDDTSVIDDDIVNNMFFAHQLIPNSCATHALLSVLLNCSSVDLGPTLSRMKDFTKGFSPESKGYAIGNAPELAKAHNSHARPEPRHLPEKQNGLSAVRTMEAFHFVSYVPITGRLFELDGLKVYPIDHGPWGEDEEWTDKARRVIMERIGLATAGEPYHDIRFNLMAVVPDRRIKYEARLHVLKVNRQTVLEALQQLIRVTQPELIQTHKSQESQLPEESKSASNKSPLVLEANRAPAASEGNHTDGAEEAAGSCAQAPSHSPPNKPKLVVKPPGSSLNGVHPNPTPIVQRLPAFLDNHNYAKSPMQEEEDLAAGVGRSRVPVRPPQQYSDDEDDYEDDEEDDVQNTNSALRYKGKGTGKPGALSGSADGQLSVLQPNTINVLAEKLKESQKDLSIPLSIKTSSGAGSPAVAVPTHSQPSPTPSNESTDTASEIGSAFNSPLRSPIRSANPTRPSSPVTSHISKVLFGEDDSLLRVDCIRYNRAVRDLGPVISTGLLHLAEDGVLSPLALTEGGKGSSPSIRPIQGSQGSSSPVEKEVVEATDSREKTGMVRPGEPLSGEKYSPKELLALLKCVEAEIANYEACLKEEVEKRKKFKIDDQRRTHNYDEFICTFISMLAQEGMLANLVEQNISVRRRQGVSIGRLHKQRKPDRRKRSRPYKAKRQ
Procedure, shortened: as §1

EIF3F = EIF3F (UniProt O00303)
Procedure, shortened: as §1

EIF3H = EIF3H (UniProt O15372)
Procedure, shortened: as §1

FAM105A = target: T3, FAM105A (UniProt Q9NUU6)
T3 sequence (whole entry): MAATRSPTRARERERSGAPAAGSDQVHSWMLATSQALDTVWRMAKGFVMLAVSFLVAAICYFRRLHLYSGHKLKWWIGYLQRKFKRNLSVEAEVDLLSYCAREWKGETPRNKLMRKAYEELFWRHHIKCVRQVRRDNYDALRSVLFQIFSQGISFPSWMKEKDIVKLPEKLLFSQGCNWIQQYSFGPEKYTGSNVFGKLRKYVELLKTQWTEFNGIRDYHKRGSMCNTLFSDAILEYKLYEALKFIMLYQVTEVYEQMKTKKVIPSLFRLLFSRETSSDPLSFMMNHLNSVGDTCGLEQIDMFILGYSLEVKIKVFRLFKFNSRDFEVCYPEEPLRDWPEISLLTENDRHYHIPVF
Procedure, shortened: as §1

OTUB1 = OTUB1 (UniProt Q96FW1)
Procedure, shortened: as §1

OTUD4 = target: T4, OTUD4 (UniProt Q01804)
T4 sequence (whole entry): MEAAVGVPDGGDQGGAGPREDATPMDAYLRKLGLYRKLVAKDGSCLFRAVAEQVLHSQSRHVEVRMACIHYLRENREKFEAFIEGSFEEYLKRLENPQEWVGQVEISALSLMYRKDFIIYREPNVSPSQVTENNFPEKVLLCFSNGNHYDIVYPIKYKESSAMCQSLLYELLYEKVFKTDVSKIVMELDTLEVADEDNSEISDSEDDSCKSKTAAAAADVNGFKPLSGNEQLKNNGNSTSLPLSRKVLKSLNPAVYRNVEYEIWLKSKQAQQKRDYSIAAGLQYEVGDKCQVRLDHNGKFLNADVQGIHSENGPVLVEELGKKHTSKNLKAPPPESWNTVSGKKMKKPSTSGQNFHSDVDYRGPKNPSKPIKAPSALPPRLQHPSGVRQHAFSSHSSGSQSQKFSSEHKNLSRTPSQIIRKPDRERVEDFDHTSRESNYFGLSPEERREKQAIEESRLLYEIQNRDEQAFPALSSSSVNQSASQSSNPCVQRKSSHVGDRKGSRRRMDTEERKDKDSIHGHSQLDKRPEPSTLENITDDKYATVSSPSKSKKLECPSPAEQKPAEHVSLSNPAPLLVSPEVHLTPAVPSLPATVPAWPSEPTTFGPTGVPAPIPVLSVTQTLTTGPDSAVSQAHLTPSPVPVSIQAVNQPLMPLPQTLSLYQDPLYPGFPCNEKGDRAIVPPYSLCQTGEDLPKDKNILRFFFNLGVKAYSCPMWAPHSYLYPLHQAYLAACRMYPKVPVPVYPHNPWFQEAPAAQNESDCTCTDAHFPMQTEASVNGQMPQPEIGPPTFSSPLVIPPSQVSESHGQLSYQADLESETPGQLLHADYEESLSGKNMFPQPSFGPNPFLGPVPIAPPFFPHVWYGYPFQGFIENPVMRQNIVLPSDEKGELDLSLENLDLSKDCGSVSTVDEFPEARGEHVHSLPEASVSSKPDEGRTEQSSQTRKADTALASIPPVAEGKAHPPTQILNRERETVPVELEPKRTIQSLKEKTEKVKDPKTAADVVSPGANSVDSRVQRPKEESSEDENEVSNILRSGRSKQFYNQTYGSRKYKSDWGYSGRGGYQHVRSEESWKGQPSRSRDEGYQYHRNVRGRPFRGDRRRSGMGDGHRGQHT
Procedure, shortened: as §1

OTUD5 = target: T5, OTUD5 (UniProt Q96G74)
T5 sequence (whole entry): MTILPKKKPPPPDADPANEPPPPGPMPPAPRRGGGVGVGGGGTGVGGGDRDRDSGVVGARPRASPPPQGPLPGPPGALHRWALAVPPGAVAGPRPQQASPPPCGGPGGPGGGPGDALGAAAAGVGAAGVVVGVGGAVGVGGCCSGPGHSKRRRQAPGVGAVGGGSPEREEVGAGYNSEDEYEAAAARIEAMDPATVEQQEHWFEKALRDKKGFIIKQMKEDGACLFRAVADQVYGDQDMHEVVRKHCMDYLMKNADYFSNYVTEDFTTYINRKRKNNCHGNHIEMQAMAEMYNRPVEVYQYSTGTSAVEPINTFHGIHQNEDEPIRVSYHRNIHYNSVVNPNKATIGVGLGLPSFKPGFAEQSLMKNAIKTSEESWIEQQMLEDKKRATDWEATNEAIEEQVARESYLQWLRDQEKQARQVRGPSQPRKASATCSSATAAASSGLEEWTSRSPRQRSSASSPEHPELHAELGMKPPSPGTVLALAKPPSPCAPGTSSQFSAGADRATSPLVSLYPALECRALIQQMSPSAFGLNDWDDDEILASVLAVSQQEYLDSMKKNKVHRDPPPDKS
Procedure, shortened: as §1

Measured: log2 ratio of Biotin-Ahx-Ub-VS probe labelling

Sequence of OTUB1 (Q96FW1 whole entry): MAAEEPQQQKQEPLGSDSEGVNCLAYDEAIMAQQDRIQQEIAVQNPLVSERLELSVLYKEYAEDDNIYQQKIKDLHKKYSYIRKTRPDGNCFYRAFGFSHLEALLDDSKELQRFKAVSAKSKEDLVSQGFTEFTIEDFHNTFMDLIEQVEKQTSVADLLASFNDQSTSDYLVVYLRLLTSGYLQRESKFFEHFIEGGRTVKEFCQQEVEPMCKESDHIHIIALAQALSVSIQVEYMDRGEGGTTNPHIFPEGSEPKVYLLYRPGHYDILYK
Sequence of EIF3H (O15372 whole entry): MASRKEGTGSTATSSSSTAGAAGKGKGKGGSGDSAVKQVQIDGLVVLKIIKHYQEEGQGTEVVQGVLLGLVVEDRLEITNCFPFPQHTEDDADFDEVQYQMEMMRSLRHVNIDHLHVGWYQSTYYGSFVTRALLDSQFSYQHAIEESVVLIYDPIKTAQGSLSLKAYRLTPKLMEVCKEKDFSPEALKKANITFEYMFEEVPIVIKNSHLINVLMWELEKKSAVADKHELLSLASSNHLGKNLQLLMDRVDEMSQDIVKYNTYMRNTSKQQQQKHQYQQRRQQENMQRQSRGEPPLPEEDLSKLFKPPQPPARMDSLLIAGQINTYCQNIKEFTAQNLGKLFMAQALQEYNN
Sequence of ATXN3 (P54252 whole entry): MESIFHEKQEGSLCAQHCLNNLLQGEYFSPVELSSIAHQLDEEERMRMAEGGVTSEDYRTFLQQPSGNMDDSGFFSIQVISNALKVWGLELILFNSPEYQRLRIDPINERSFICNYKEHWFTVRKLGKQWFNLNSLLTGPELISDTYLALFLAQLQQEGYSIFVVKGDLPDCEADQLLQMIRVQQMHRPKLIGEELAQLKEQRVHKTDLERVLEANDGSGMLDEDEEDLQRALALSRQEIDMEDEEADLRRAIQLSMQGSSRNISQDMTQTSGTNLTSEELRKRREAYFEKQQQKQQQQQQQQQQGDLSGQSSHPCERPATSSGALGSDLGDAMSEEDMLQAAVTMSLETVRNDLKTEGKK
Sequence of EIF3F (O00303 whole entry): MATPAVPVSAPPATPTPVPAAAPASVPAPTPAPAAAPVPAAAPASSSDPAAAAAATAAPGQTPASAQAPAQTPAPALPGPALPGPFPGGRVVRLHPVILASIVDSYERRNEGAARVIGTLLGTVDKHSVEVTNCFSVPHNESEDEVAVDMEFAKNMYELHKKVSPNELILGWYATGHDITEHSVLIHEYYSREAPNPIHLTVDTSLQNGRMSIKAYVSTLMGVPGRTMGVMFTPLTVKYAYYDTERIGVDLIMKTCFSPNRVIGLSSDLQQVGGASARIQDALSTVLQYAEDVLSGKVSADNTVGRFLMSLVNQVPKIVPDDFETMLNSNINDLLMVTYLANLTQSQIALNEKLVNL

O=C(CCl)N(C1=CCCCC1)C1CC1
inactive: ALG13 0.101 | ATXN3 -0.0892 | BAP1 -0.204 | EIF3F -0.311 | EIF3H 0.314 | FAM105A 0.173 | OTUB1 -0.159 | OTUD4 0.037 | OTUD5 -0.182
